# In paper PMC6919601, “Identification of Plasmodium dipeptidyl aminopeptidase allosteric inhibitors by high throughput screening” (PLoS ONE, 2019):
# Screen size: about 110,000 compounds; about 230 (0.21%) showed an effect of 50% or more. The sample holds strong results, similar compounds and a random draw of the others, so the mix is not that of the screen.
# Target: DPAP1 (Plasmodium falciparum, UniProt Q8IIJ9)
# Assay: primary screen, percent inhibition; read by cleavage of a fluorogenic dipeptide substrate; higher = more effect of the substance
# Parameters: species or system P. falciparum D10 trophozoite lysates; single well
# 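Note: 30 min substrate incubation versus DMSO and 10 µM JCP410 controls.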
# DPAP1, sequence (Q8IIJ9 whole entry, looked up): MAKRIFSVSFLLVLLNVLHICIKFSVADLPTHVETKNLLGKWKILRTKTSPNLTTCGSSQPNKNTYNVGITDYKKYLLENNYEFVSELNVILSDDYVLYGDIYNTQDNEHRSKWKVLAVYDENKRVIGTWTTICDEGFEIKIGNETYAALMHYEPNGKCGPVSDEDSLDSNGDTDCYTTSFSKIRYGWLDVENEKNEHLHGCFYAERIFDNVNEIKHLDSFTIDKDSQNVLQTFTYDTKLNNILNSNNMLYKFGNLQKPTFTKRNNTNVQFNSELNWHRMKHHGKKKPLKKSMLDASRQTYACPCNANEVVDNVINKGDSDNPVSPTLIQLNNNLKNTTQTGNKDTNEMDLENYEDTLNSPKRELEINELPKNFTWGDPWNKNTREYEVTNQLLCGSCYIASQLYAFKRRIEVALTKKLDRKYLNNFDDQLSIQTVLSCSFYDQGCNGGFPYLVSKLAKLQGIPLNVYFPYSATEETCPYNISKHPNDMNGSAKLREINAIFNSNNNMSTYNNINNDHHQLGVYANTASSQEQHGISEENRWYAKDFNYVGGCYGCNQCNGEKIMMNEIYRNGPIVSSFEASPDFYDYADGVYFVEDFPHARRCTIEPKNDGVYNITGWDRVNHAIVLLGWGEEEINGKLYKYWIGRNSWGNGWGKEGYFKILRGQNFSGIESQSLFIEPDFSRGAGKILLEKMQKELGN
row,Compound,% Inhibition @ 10 uM [%]
1,CN1C2CCC1CC(N1CCN(Cc3ccccc3)CC1)C2 (stereo not shown),-1.5
2,N#Cc1c(-c2ccc3c(c2)OCO3)cc(-c2ccccc2)nc1S,11.7
3,CN1CSC2=C(C#N)C(c3ccc(Br)cc3)CC(=O)N2C1 (stereo not shown),43.4
4,CN(C)c1ccc(/C=C(\C#N)c2nc(-c3ccc(-c4ccccc4)cc3)cs2)cc1,5.77
5,COc1ccccc1/C=C/c1nn2c(C)nnc2s1,2.29
6,CC(C)n1c(NC2CCCCC2)nc2c1c(=O)[nH]c(=O)n2C,-1.11
7,CC(=O)ON1C(=O)C2C3c4ccccc4C(c4ccccc43)C2C1=O (stereo not shown),38.9
8,O=C(NCCc1ccc(Cl)cc1)c1noc2c1COc1ccccc1-2,82.6
9,Cc1ccc2c(c1)-c1onc(C(=O)NCCN(C)C)c1CO2,-4.37
10,COc1ccc(OC)c(C2CC(=O)N3CN(Cc4ccco4)CSC3=C2C#N)c1 (stereo not shown),6.87
11,Cc1cc(C)c2oc(C(=O)Nc3nnc(C(C)C)s3)cc(=O)c2c1,53.6
12,COc1ccc(C(=O)CCN(C)C)cc1,3.82
13,CCCNc1nc(-c2ccc(C)cc2)cs1,3.33
14,CC(C)Cc1c(C#N)c(S)nc2c1CCCC2,90.5
15,N#Cc1c(-c2ccccc2)cc(C(F)F)nc1S,76.3
16,CCN1CCN(C(=O)C2CC(c3ccc(OC)cc3)=NO2)CC1 (stereo not shown),1.62
17,COc1ccc(C(=O)CCNCCC(=O)O)cc1,30.1
18,CCOc1ccc(/C=C(\NC(=O)c2ccc(C)cc2)C(=O)Nc2cccc(O)c2)cc1,4.67
19,N#CC1=C2SCN(C3CCCC3)CN2C(=O)CC1c1cccs1 (stereo not shown),48.2
20,O=C1c2ccccc2C(=O)N1c1c(F)c(F)c(C(F)(F)F)c(F)c1F,1.8
21,N#CC1=C2SCC(O)(c3ccccc3)N2C(=O)CC1c1cccs1 (stereo not shown),-4.74
22,CCC1CCCCN1CCCNC(=O)c1cc2cc3cc(OC)ccc3nc2s1 (stereo not shown),1.22
23,COc1cccc(C2=NS(=O)(=O)N(C)C(C(=O)N3CCCC3)=C2)c1,3.92
24,Cc1ccc(Oc2cc(-n3nc(C)c(C(N)=O)c3N)ncn2)cc1,-0.795
25,COc1cc(-c2cc(NC(=O)c3noc4c3COc3ccccc3-4)on2)cc(OC)c1OC,4.86

row,Compound,% Inhibition @ 10 uM [%]
1,Cc1ccc(NC(=O)C(CC(C)C)N2Cc3ccccc3C2=O)nc1 (stereo not shown),-0.234
2,CCOc1cc(-c2cc(-c3ccc(N)cc3)nc(N)c2C#N)ccc1O,3.26
3,Nc1c(C(=O)Nc2ccccn2)sc2nc(-c3cccs3)cc(C(F)(F)F)c12,-5.07
4,COc1cc2c(CC(=O)Nc3ccccc3)c(O)c(C)c(NCc3ccccc3)c2cc1OC,13.4
5,CCn1c(C(=O)N2CCC(C(=O)NCCN(CC(C)C)CC(C)C)CC2)cc2sccc21,-5.19
6,CCS(=O)(=O)N1CCC(C(=O)NCc2ccc(F)cc2Cl)CC1,-6.75
7,Cn1c(=O)c2c(nc(CN3CCc4ccccc4C3)n2CCc2ccccc2)n(C)c1=O,2
8,CCOc1ccc(OCC)c(C2C(C#N)=C(N)SC(N)=C2C#N)c1,23.2
9,N#Cc1c(S)nc2c(c1-c1ccncc1)CCCC2,30.8
10,O=C1/C(=C/c2ccc(F)cc2)CCC1C1CCCC1 (stereo not shown),23.4
11,Cc1oc(-c2ccc3c(c2)OCCO3)cc1C(=O)NCC(=O)O,-1.69
12,Cc1ccccc1-n1cc(-c2ccc3c(c2)OCO3)nc1S,83.7
13,Cc1nc2ccc(Cl)cc2c2c(N)c3ccccc3n12,66
14,CCC(Oc1ccccc1)C(=O)Nc1ncccc1Cl (stereo not shown),-3.75
15,CCCCc1nc(N)c(C#N)c(-c2ccccc2)c1CCC,97.8
16,Cc1cc(=O)n2nc(N(C)CC(=O)NCc3ccc4c(c3)OCO4)sc2n1,3
17,Cc1nnc2c(NCc3ccco3)nc3ccc(C(=O)c4ccccc4)cc3n12,-6.09
18,CN(Cc1ccccc1)C(=O)c1noc2c1COc1ccccc1-2,7.85
19,N#CC1=C(S)NC(=O)C(C#N)C12CCCCC2 (stereo not shown),57.8
20,CCn1c2ccccc2c2nnc(N3CCC(C)CC3)nc21,-3.1
21,COc1ccc(S(=O)(=O)N2CCSC2c2ccccc2)cc1 (stereo not shown),3.19
22,Cc1cc(C)c(C#N)c(SCc2ccccc2F)n1,40.7
23,OC1(c2ccc(Br)cc2)CCN(Cc2cccc(Cl)c2)CC1,-3.6
24,C(=C\c1ccccc1)/CN1CCN(C2CCN(Cc3ccccc3)CC2)CC1,1.88
